By AC50 is commonly meant the concentration giving half of the maximal activity seen.

This is an account of results in PubChem BioAssay (EPA / NIEHS).

SMILES strings stand for the structures. Activity calls are given as the source filed them. Rule for the calls: active = hit-call score of the fitted dose curve at least 0.9, where 1 is the maximum; inactive = score below 0.9.

Read-out in the experiment: Collagen I, COL1A1 (gene 1277)
Put plainly: BSK_MyoF_CollagenI: BioMAP Diversity Plus: MyoF Assay for Collagen I Biomarker Activity (AID 2284238). As to conditions: primary human lung fibroblasts. In short, it runs like this: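 Lung fibroblasts (human primary) dosed, 24 h; Collagen I by ELISA; positive-direction fit vs DMSO control. Parallel SRB total-protein staining (0.1% SRB, 10% TCA fixation, 560 nm) flags overt cytotoxicity.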
Regarding `CCOP(=S)(OCC)SCCS(=O)(=O)CC`, the result was inactive. With `CCOC(=O)/C=C(C)/C=C/C[C@@H](C)CCCC(C)C`, the AC50 was 32.5 µM (active). As to `CCOP(=S)(OCC)Oc1ccc(S(C)=O)cc1` (centres undefined), the outcome was inactive. Consider `C(=NC1CCCCC1)=NC1CCCCC1`, for which the AC50 was 5.82 µM (active). In the case of `ClC(Cl)=C(Cl)C(Cl)=C(Cl)Cl`, the AC50 is 29.7 µM (active). As to `COP(=S)(OC)Oc1c(Cl)cc(C)cc1Cl`, the outcome was inactive.

In the case of `Oc1c(I)cc(I)cc1I`, the AC50 is 9.61 µM (active). With `CCNc1nc(NC(C)(C)C)nc(SC)n1`, the outcome was inactive. With `COP(=S)(OC)Oc1ccc(S(=O)(=O)N(C)C)cc1`, the outcome was inactive. In the case of `CCCCCCCCC(=O)NCc1ccc(O)c(OC)c1`, the outcome was inactive. As for `CC(=O)C(Cl)C(=O)N(C)C` (centres undefined), the result was inactive. Same read-out and setting: as for `CC(C)CCCCCCOC(=O)c1ccccc1C(=O)OCCCCCCC(C)C`, the entry is “inactive”.

Take `O=S(=O)(c1ccc(Cl)cc1)c1ccc(Cl)cc1`: the outcome was inactive. Still for that read-out and setting: as for `O=[N+]([O-])c1ccc2c3c(cccc13)CC2`, the entry is “inactive”. Still for that read-out and setting: as for `Nc1cccc2ccccc12`, the entry is “inactive”; as for `CCCCC(CC)CO[N+](=O)[O-]` (centres undefined), “inactive”. As for `COP(=S)(OC)Oc1ccc(Sc2ccc(OP(=S)(OC)OC)cc2)cc1`, the AC50 was 28.7 µM (active). Consider `Nc1ncc([N+](=O)[O-])s1`, for which the outcome was inactive.

On to `COC[C@H](C)N(C(=O)CCl)c1c(C)csc1C`, for which the result was inactive.
